Most compounds without a hit are left out; they make up all but 4.7% or so of the library.
D1 agonist – Allosteric Agonists of the Human D1 Dopamine Receptor: qHTS | D(1A) dopamine receptor (Homo sapiens), P21728 | HEK293 T-REx D1 cells, calcium flux, agonist mode | activation, % at 2 µM | 1% of 360,000 active
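Tetracycline-induced HEK293 TREx D1 cells, force-coupled to calcium signalling, were dye-loaded with a no-wash calcium kit. Compound was pin-added after a 10 s baseline. Fluorescence was read kinetically at 1 cycle/s for 180 s, with calcium rises flagged as agonism.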
D1 antag – Antagonist of Human D 1 Dopamine Receptor: qHTS; HEK293 TREx D1 cells, calcium flux, dopamine EC80; hits give low values; AID 504652, 2011; 3.2% of 360,000 active; activity change, negative = inhibition, % at 10 µM; D(1A) dopamine receptor (Homo sapiens), P21728; in the data active = activity change below about -30%
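Calcium flux readout: force-coupled, inducible Hek293 Trex D1 line, cells induced overnight at 30 C with tetracycline, dye-loaded 30–90 min at RT. Antagonism scored against EC80 dopamine challenge given 180 s after compound.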
TRHR agonist – qHTS for Small Molecule Agonists and Allosteric Enhancers of Human TRH Receptor: Primary Screen for Agonists. Thyrotropin-releasing hormone receptor (Homo sapiens), P34981. TRHR cells, calcium flux fluo-8, FDSS agonist mode. activation, % at 2 µM. 0.18% of 360,000 active
Target sequence (P34981 whole entry, looked up): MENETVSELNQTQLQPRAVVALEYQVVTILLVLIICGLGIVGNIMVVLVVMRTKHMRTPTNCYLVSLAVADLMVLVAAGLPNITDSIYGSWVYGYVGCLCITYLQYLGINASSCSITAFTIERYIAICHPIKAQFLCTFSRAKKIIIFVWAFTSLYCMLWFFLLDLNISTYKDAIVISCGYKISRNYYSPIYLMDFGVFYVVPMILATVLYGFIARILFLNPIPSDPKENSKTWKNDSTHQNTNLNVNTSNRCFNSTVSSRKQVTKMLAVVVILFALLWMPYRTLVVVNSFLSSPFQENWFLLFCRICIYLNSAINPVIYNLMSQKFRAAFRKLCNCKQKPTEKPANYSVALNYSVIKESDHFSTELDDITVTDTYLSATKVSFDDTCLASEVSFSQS
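Steps: seed TRHR cells overnight; add fluo-8 no-wash Ca dye, RT 30 min–1.5 h; record 10 s baseline; pin-transfer compounds; monitor fluorescence 1 cycle/s for the agonist window. Calcium increases flag candidate agonists.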
D1 potentiator – Potentiators of Human D1 Dopamine Receptor: qHTS. HEK293 TREx D1 cells, calcium flux, dopamine EC20 potentiation. 0.036% of 360,000 active. AID 504651, 2011. D(1A) dopamine receptor (Homo sapiens), P21728. potentiation, % at 10 µM; in the data active = potentiation above about 30%
TRHR enhancer – qHTS for Small Molecule Agonists and Allosteric Enhancers of Human TRH Receptor: Primary Screen for Enhancers. TRHR cells, fluo-8 calcium fluorescence, EC20 TRH enhancement. enhancement, % at 2 µM. Thyrotropin-releasing hormone receptor (Homo sapiens), P34981. AID 493056, 2011. 0.66% of 360,000 active; in the data active = enhancement above about 30%
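TRHR-expressing cells loaded with fluo-8 calcium dye were read kinetically (ex 480/em 530) during compound addition, then stimulated with an EC20 of TRH (10 nM final). Enhancement of the Gq-mediated intracellular calcium response was scored.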
Numbers stand for hits; 0 = inactive; - = no result shown; ! = not active in a repeat. Cut-off read from the data, not from the text of the source, unless noted: active = activation above about 30%; inactive = the rest.

SMILES | D1 agonist | D1 antag | TRHR agonist | D1 potentiator | TRHR enhancer
O=S(=O)(c1ccc2c(c1)OCCO2)N1CCN(S(=O)(=O)c2cccc(Cl)c2F)CC1 | 0 | 0 | 0 | 0 | 0
CC(C)c1cc(-c2nc(-c3ccc(Cl)cc3)no2)n[nH]1 | 0 | -38 | 0 | 0 | 0
COc1cc(C(=O)N(Cc2ccc(F)cc2)Cc2ccco2)cc(OC)c1OC | 0 | 0 | 0 | 0 | 0
CC(=O)Nc1ccc(S(=O)(=O)NC2CC(=O)N(c3ccc4c(c3)OCCO4)C2)cc1 (stereo not given) | 0 | 0 | 0 | 0 | 40
Cc1ccc2nc(SCC(=O)NCC3CCCO3)c(C#N)cc2c1 (stereo not given) | 0 | -32 | 0 | 0 | 0
O=C(CN1CCC(Cc2ccccc2)CC1)NCCc1ccc(F)cc1 | 0 | 0 | 0 | 0 | 0
CCOC(=O)C(NC(=O)Nc1ccc(F)cc1F)(Oc1ccc(F)cc1)C(F)(F)F (stereo not given) | 0 | -85 | 0 | 0 | 0
COc1ccc(-n2c(=O)c3c4c(sc3n(Cc3ccc(C)cc3C)c2=O)CCC4)c(OC)c1 | 0 | 0 | 0 | 0 | 0
CCOC(=O)N1CCN(C(=S)NC2CCCC2)CC1 | 0 | 0 | 0 | 0 | 33
COc1ccc(NC(=O)Cn2cnc3ccc(S(=O)(=O)N4CCC(C)CC4)cc3c2=O)cc1Cl | 0 | 0 | 0 | 0 | 0
Cc1cc(NC(=O)CSc2nnc(NC(=O)C3CC(=O)N(c4ccccc4C)C3)s2)no1 (stereo not given) | 0 | 0 | 0 | 0 | 0
O=C(C1CCC(Cn2c(=O)c3sccc3n(Cc3ccccc3)c2=O)CC1)N1CCOCC1 (stereo not given) | 0 | 0 | 0 | 0 | 0
COc1ccc(-c2[nH]ncc2CN2CCC(OCc3ccccc3)CC2)c(F)c1 | 0 | -51.9 | 0 | 0 | 0
CCCN(CCC)c1nc(-c2ccccn2)nc2ccccc12 | 0 | 0 | 0 | 0 | 0
O=C1c2ccccc2C(=O)N1CCCCN(C(=O)c1cc([N+](=O)[O-])cc([N+](=O)[O-])c1)c1ccc(Cl)cc1 | 0 | -51 | 0 | 0 | 0
O=C(COC(=O)c1ccc(Cl)cc1[N+](=O)[O-])NC(=O)c1ccccc1 | 0 | 0 | 0 | 0 | 0
Cc1ccc(SCc2c(C(=O)N/N=C/c3ccncc3)nnn2-c2nonc2N)cc1 | 0 | -42 | 0 | 0 | 0
Cc1ccc2ncc3c(-c4ccc(F)cc4)nn(CC(=O)Nc4ccccc4C)c3c2c1 | 0 | 0 | 0 | 0 | 0
Cn1nc(C(F)(F)F)c(CNC(=O)C(C)(C)CCl)c1N1CCOCC1 | 0 | 0 | 0 | 0 | 0
NC1=NC(=Nc2ccccc2)c2ccccc21 | 0 | 0 | 0 | 0 | 0
Cc1ccc(NC(=O)CSCC(=O)NC2(C)CCS(=O)(=O)C2)cc1 (stereo not given) | 0 | -40 | 0 | - | 0
CCOc1ccc(S(=O)(=O)N(CC(=O)Nc2ccc3c(c2)OCO3)c2ccccc2)cc1 | 0 | 0 | 0 | 0 | 0
COc1ccc(CCNC(=O)CCc2c(C)nc3cc(-c4ccccc4OC)nn3c2C)c(OC)c1 | 0 | 0 | 0 | 0 | 0
O=c1[nH]c(CN2CCN(c3ccc(O)cc3)CC2)nc2scc(-c3ccc(Cl)cc3)c12 | 0 | -33 | 0 | 0 | 0
Brc1c(CSc2nc3ccccc3s2)nc2ncccn12 | 0 | 0 | 0 | 0 | 0
SMILES | D1 agonist | D1 antag | TRHR agonist | D1 potentiator | TRHR enhancer
COc1cccc(NC(=O)CSc2nc3ccc(NC(=O)c4ccco4)cc3s2)c1 | 0 | 0 | 0 | 0 | 0
O=C(NC1CC1)c1cc(-c2ccc(Br)cc2)nc2ccccc12 | 0 | 0 | 0 | - | 0
S=C1NC2=C(CCCC2=C2SCCS2)C(c2ccccc2)N1 (stereo not given) | 0 | 0 | 0 | 0 | 37.3
Cc1ccccc1S(=O)(=O)Nc1cccnc1 | 0 | 0 | 0 | 0 | 0
Cc1ccc(Sc2ncnc3onc(C)c23)c(C)c1 | 0 | - | 0 | 0 | 0
Cc1cccc(NC(=O)CCN2CC(C)OC(C)C2)c1 (stereo not given) | 0 | 0 | 0 | 0 | 35.5
Cc1ccc(C)c(NC(=O)CCCN2C(=O)C(c3ccccc3)Oc3cccnc32)c1 (stereo not given) | 0 | 0 | 0 | 0 | 53
O=C(Cc1cccc(C(F)(F)F)c1)Nc1ccc(S(=O)(=O)N2CCCC2)cc1 | 0 | 0 | 0 | 0 | 0
COc1cccc(NC(=O)Nc2cc(C(=O)O)ccc2C)c1 | 0 | -43 | 0 | 0 | 0
CCOC(=O)c1ccc(N2CCN(c3ccccc3F)CC2)c(NC(=O)Nc2ccc(Cl)c(Cl)c2)c1 | 0 | 0 | 0 | 0 | 0
O=C(COC(=O)CCS(=O)(=O)c1ccccc1)Nc1ccc(N2CCCCC2)cc1 | 0 | 0 | 0 | 0 | 0
CC(C)Nc1nc(NC(C)(C)C)nc(Oc2ccc(=O)n(C)n2)n1 | 47.2 | 0 | 0 | 0 | 0
OCc1cnc(SCc2ccccc2)n1Cc1ccccc1 | 0 | 0 | 0 | 0 | 0
Cc1nnc(N2CCN(c3ccccc3)CC2)c2c1nnn2Cc1ccc(F)cc1 | 0 | 0 | 0 | 0 | 0
CC1(C)CC(=O)C(=Cc2cn(-c3ccccc3)nc2-c2ccc(Cl)cc2)C(=O)C1 | 59.5 | 0 | 0 | 0 | 0
Clc1nc(-c2ccccn2)nc2scc(-c3ccccc3)c12 | 0 | 0 | 0 | 0 | 40.2
CS(=O)(=O)Nc1ccccc1C(=O)Nc1cccc(Cl)c1 | 38 | -33 | 0 | 0 | 0
CC(=O)Nc1ccc(S(=O)(=O)N2CCC(c3nnc(-c4ccc(C)cc4)o3)CC2)cc1 | 0 | -33 | 0 | 0 | 0
COc1cc(C(=S)N2CCCCC2)ccc1OCC(=O)Nc1ccccc1Cl | 0 | 0 | 0 | 0 | 0
CCn1nc(C)c(CNC(=O)c2cc(COc3ccccc3SC)on2)c1C | 0 | -49 | 0 | 0 | 0
O=S(=O)(c1cccc(-c2cn3ccccc3n2)c1)N1CCCCC1 | 0 | -47 | 0 | 0 | 0
O=C(COC(=O)c1cc(=O)[nH]c2ccccc12)c1ccccc1 | 0 | 0 | 0 | 0 | 0
Nc1ccc2nc3c(=O)n(CCc4ccccc4)c(=O)[nH]c3nc2c1 | 435 | 0 | 164 | 0 | 58
CSc1cccc(NC(=O)c2ccc3c(c2)c(C)c(C)n3Cc2ccc(F)cc2)c1 | 0 | 0 | 0 | 0 | 0
CCCCCOC(=O)NCC(O)c1ccccc1 (stereo not given) | 0 | -34 | 0 | 0 | 0
CC(C)Oc1ccc(CNC(=O)C(C)n2ccc3cc(S(=O)(=O)N4CCCCCC4)ccc32)cc1 (stereo not given) | 0 | 0 | 0 | 0 | 0
CCCCc1ccc(NC=C2C(=O)OC3(CCCCC3)OC2=O)cc1 | 0 | - | 0 | 0 | 0
